LAP4 TOR yeast: alters LAP4-GFP fluorescence in TOR pathway yeast screen. S. cerevisiae LAP4-GFP multiplex, flow cytometry GFP, 3 h; median GFP as percent of DMSO wells. GFP response vs DMSO, % at 10 µM. actives 0.34% (n = 320,000). AID 2023;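 active means GFP response vs DMSO above a set limit, about the screen mean plus 3 SD, cut at about 150% in these data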
JMJD2C inh: inhibitors of human GASC-1 (JMJD2C) demethylase | actives 0.069% (n = 330,000) | inhibition, % at 2.35 µM | AID 2099 | GST-JMJD2C(1-420) H3K9me3 demethylation, DELFIA europium;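 active means more than half of a compound's replicate wells show inhibition beyond 50%, single wells judged on their own value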;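 further: signal counts dimethyl H3K9 product captured on neutravidin plate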
Target sequence (Q9H3R0 1-420 limits assumed): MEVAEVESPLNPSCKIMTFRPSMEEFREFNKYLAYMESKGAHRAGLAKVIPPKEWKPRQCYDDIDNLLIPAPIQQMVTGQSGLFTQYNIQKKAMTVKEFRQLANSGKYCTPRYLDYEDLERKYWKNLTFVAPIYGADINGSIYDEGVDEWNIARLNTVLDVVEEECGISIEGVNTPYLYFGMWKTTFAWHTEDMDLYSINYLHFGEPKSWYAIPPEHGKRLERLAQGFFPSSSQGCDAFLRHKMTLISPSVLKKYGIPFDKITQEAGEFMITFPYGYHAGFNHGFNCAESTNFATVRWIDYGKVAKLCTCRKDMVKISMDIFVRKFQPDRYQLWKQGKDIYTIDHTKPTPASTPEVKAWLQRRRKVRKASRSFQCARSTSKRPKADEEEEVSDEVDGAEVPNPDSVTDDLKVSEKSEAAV
AGP1 TOR yeast: yeast TOR pathway AGP1-GFP modulation. AID 2066. S. cerevisiae AGP1-GFP multiplex flow cytometry, 3 h; GFP as percent of DMSO wells. GFP response vs DMSO, % at 10 µM. actives 0.02% (n = 320,000);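 active means GFP response relative to DMSO above a set limit, near screen average plus 3 SD, cut at about 150% in these data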;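 further: median GFP channel fluorescence of the gated AGP1 strain per well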
CIT2 TOR yeast: alters CIT2-GFP fluorescence in TOR pathway yeast screen. S. cerevisiae CIT2-GFP strain, flow cytometry, 3 h; 100 means same as DMSO wells. GFP response vs DMSO, % at 10 µM. actives 0.065% (n = 320,000). AID 2029;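 active means GFP response relative to DMSO above a set limit, near the screen mean plus 3 SD, cut at about 150% in these data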;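 further: ratio of well median GFP fluorescence to mean of DMSO wells on the plate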
MEP2 TOR yeast: modulators of TOR pathway MEP2-GFP in S. cerevisiae; GFP response vs DMSO, % at 10 µM; S. cerevisiae MEP2-GFP strain, flow cytometry GFP, 3 h; 100% = DMSO control level; AID 2016; actives 0.51% (n = 330,000);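 active means GFP response versus DMSO above a set limit, roughly screen mean plus 3 SD, cut at about 180% in these data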;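 further: median GFP fluorescence of the barcode-gated MEP2-GFP cells per well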
RPL19A TOR yeast: alters RPL19A-GFP fluorescence in TOR pathway yeast screen; S. cerevisiae RPL19A-GFP strain, flow cytometry, 3 h; active compounds read low; percent response vs DMSO, % at 10 µM; actives 0.3% (n = 330,000);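 active means percent response vs DMSO below 50%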;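 further: median channel GFP fluorescence of the barcoded RPL19A-GFP strain; lower means less RPL19A-GFP as with rapamycin TOR inhibition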
LAP4-GFP pick2: second confirmation of modulators of TOR reporter LAP4-GFP in yeast. S. cerevisiae LAP4-GFP strain, flow cytometry GFP, 3 h. AID 2621. actives 20% (n = 590). shares compounds with LAP4 TOR yeast. GFP response vs DMSO, % at 10 µM;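 active means GFP signal as percent of the solvent control above about 150%, meaning raised reporter expression, limit read from the data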
MEP2 cherry2: yeast MEP2-GFP modulation, second cherry pick; GFP response vs DMSO, % at 10 µM; S. cerevisiae MEP2-GFP strain, flow cytometry GFP, 3 h; shares compounds with LAP4 TOR yeast; actives 10% (n = 590); AID 2622;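 active means GFP signal above 150% of the solvent control wells, that is a rise of more than half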;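 further: median channel GFP fluorescence of all gated yeast cells per well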
RPL19A GFP CP2: yeast RPL19A-GFP TOR reporter modulation, second cherry pick; GFP response vs DMSO, % at 10 µM; shares compounds with LAP4 TOR yeast; S. cerevisiae RPL19A-GFP strain, flow cytometry GFP, 3 h; active compounds read low; 100% means same as DMSO wells; actives 3% (n = 590); AID 2623;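 active means under 65% GFP response relative to DMSO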;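 further: median GFP channel fluorescence per well over the all cells gate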
CIT2 GFP CP2: reconfirmed modulator of CIT2-GFP TOR reporter in yeast; shares compounds with LAP4 TOR yeast; S. cerevisiae CIT2-GFP strain, flow cytometry GFP, 3 h; DMSO control wells read 100%; GFP response vs DMSO, % at 10 µM; actives 8% (n = 590);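 active means GFP response vs DMSO above about 150%, limit read from the data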;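 further: median green fluorescence per well over all gated yeast cells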
AGP1 GFP CP2: reconfirmed modulator of AGP1-GFP TOR reporter in yeast; S. cerevisiae AGP1-GFP strain, flow cytometry GFP, 3 h; shares compounds with LAP4 TOR yeast; 590 tested, under 10 active; percent response vs DMSO, % at 10 µM; AID 2643;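 active means over 150 percent of DMSO response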;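 further: median GFP channel fluorescence over all cells without mother daughter split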
s288c autofluor: counter-screen for compound autofluorescence in yeast s288c cells; fluorescence change (kMESF span) at 33 µM; shares compounds with LAP4 TOR yeast; 610 tested, under 10 active; S. cerevisiae s288c, 520 nm autofluorescence, flow cytometry, 3 h; active compounds read high; zero means same as solvent-only cells;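 active means fluorescence span over the dose series, or activity score, above about 33, limit read from the data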
s288c autofl DR: yeast s288c autofluorescence artifact in dose response; shares compounds with LAP4 TOR yeast; S. cerevisiae s288c parental, compound autofluorescence, flow cytometry, 3 h; fluorescence change (span) at 33 µM; 110 tested, under 10 active;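 active means fluorescence change span, or the activity score built from it, above 25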
TORC1 bypass: compounds blocking wildtype yeast growth but not TORC1 bypass cells; S. cerevisiae BY4741 spot growth rating, 48-72 h; active compounds read low; shares compounds with LAP4 TOR yeast; AID 504456; 120 tested, under 10 active; growth rating (0-3) at 30 µM;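 active means growth rating at most 1 for wild type yeast while the TORC1 bypass strain still grows fully, rated 3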
Numbers stand for hits; - = inactive; ? = inconclusive; . = no result shown; ! = not active in a repeat. Shown are actives, neighbours in structure and some others; about 0.97% of the full set was active somewhere.

SMILES	LAP4 TOR yeast	JMJD2C inh	AGP1 TOR yeast	CIT2 TOR yeast	MEP2 TOR yeast	RPL19A TOR yeast	s288c autofluor	others
O=C(NCc1cccc(C(F)(F)F)c1)c1ccc(=O)[nH]c1	-	-	-	-	-	-	.
COc1cccc(C(=O)COC(=O)CCC(=O)c2ccccc2)c1	-	-	-	-	-	-	.
C=CCN1C(=O)c2ccc(C(=O)N3CCN(S(=O)(=O)c4cccc(Cl)c4)CC3)cc2C1=O	-	-	-	-	-	-	.
O=C(/C=C/c1cccs1)NC(=S)NNC(=O)c1ccccc1O	-	-	-	-	-	-	.
N#C/C(=C\c1cc(Br)ccc1F)C(=O)NC1CC1	156	-	-	-	-	-	-	LAP4-GFP pick2=156;MEP2 cherry2=-;RPL19A GFP CP2=-;CIT2 GFP CP2=-;AGP1 GFP CP2=-
COc1ccc(/C=N/OC(=O)c2ccc(Cl)cc2)c(Cl)c1OC	-	-	-	-	-	-	.
Cc1nc2ccccc2c2oc(C(=O)NC3CC3)cc12	-	-	-	-	-	-	.
O=[N+]([O-])c1cnc(Sc2ccncn2)s1	262	-	-	-	-	-	-
NC(=O)c1nsc(C(=O)N(CC(=O)NCc2ccccc2)c2cccc(F)c2)c1N	-	-	-	-	-	-	.
Cc1cc([N+](=O)[O-])ccc1NC(=O)CCC(=O)N1CCCCCC1	-	-	-	-	-	-	.
COC(=O)CCCC1=CC2=CC(=O)C(C)(OC(=O)CCc3ccccc3)C(=O)C2=CO1 (centres undefined)	156	-	-	-	-	-	-	LAP4-GFP pick2=-;MEP2 cherry2=-;RPL19A GFP CP2=-;CIT2 GFP CP2=-;AGP1 GFP CP2=-
CCCNc1nc(C)cc(-c2cc(C(=O)NCc3ccccc3)on2)n1	153	-	-	-	-	-	.	LAP4-GFP pick2=-;MEP2 cherry2=-;RPL19A GFP CP2=-;CIT2 GFP CP2=-;AGP1 GFP CP2=-
Nc1ccc(Br)c2c1C(=O)c1ccccc1C2=O	-	-	-	-	-	-	-	LAP4-GFP pick2=156;MEP2 cherry2=-;RPL19A GFP CP2=-;CIT2 GFP CP2=-;AGP1 GFP CP2=-
O=C(/C=C/c1ccccc1[N+](=O)[O-])c1ccccc1Br	156.2	-	-	-	-	-	-
O=C(O)CCCCCNC(=O)OCC1c2ccccc2-c2ccccc21	-	-	-	-	-	-	.
Cc1cccc(N=C2NC(=O)/C(=C/C=C/c3ccco3)S2)c1C	162	-	-	-	-	-	-	LAP4-GFP pick2=190;MEP2 cherry2=-;RPL19A GFP CP2=-;CIT2 GFP CP2=-;AGP1 GFP CP2=-
COc1ccc(C(=O)OCC(=O)NC2CCCC2)c(OC)c1	-	-	-	-	-	-	.
O=C(Oc1c(Cl)cc(Cl)c2cccnc12)c1ccco1	230	-	-	-	-	-	-	s288c autofl DR=-;TORC1 bypass=-
O=C1N=c2ccccc2=C1c1c(O)n(-c2cccc(F)c2)[nH]c1=O	200.0	-	-	-	-	-	.	LAP4-GFP pick2=-;MEP2 cherry2=-;RPL19A GFP CP2=-;CIT2 GFP CP2=-;AGP1 GFP CP2=-
O=C(Oc1oc(-c2ccco2)nc1C=Nc1ccc(Cl)cc1)c1ccco1	230	-	-	-	-	-	-
C/C(=N\NC(=O)c1cccc(Br)c1)c1ccccn1	169	-	-	-	-	-	-	s288c autofl DR=-;TORC1 bypass=-
Cc1ccc(C(=O)/C=C/c2ccc(Br)cc2)o1	-	-	-	-	-	-	.
N#Cc1ccc(N=c2ssnc2Cl)cc1	158!	58!	-	-	-	-	-	LAP4-GFP pick2=-;MEP2 cherry2=-;RPL19A GFP CP2=-;CIT2 GFP CP2=-;AGP1 GFP CP2=-
Cc1cc(C=C2C(=O)c3ccccc3C2=O)c(C)n1-c1ccc(C(=O)O)cc1	-	-	.	-	-	-	.
CCSc1nnc(NC(=O)c2ccccn2)s1	175.5	-	-	-	-	-	-	s288c autofl DR=-;TORC1 bypass=-
SMILES	LAP4 TOR yeast	JMJD2C inh	AGP1 TOR yeast	CIT2 TOR yeast	MEP2 TOR yeast	RPL19A TOR yeast	s288c autofluor	others
Cc1ccc(C(=O)CN(CCC(=O)O)C(=O)c2ccncc2)cc1	-	-	-	-	-	-	.
Nc1ccc(O)c2c1C(=O)c1ccccc1C2=O	-	?	-	-	-	-	.
CC(=O)N[C@@H](Cc1c[nH]c2ccccc12)C(=O)OCc1cc(C(F)(F)F)cc(C(F)(F)F)c1	160.3	.	-	-	-	-	.	LAP4-GFP pick2=-;MEP2 cherry2=-;RPL19A GFP CP2=-;CIT2 GFP CP2=-;AGP1 GFP CP2=-
CCOc1ccc(C(Nc2cccnc2)c2cc(Cl)c3cccnc3c2O)cc1 (centres undefined)	224	-	-	-	-	-	-
Cc1cccc(NC2SC(=O)NC2=O)c1 (centres undefined)	-	-	-	-	-	-	.
CSc1ccc(/C=C/C(=O)c2c(O)cc(C)oc2=O)cc1	-	-	-	-	-	-	.
O=C(COc1ccccc1/C=C1\SC(=S)NC1=O)Nc1ccc(F)cc1	-	-	-	-	-	-	.
O=C(Nc1ccc(S(=O)(=O)N2CCCC2)cc1)c1ccc(Br)o1	-	-	-	-	-	-	.
NS(=O)(=O)c1ccc(N/N=C/c2cn(-c3ccccc3)nc2-c2cccs2)cc1	.	-	.	.	.	.	.
CCCCC(=O)OCc1c(-c2cccc(OC)c2)ncc2ccccc12	-	-	-	-	-	-	.
COc1ccccc1N=Cc1nc(-c2ccccc2)oc1OC(C)=O	-	-	-	-	-	-	-
CC(C)CNc1nc(N)c([N+](=O)[O-])c(NC2CCCCC2)n1	-	-	-	-	-	-	.
